Max dye-equivalent concentration data for 53 compounds are collected here from PubChem BioAssay AID589 (National Center for Advancing Translational Sciences (NCATS), 2007).

Out of some 59,000 compounds screened, about 6,200 (11%) were called active. Not shown: some 9% with an inconclusive outcome. No stated cut-off is given here; in the data, active means max dye-equivalent concentration above about 10 nM; inconclusive means mostly about 1.1 nM to 9.6 nM; inactive means weaker than that. The sample as a whole holds a higher share of actives than the screen did.

The test is described as follows: qHTS Assay for Spectroscopic Profiling in 4-MU Spectral Region. As to conditions: compound autofluorescence, 340/450 nm, 4-MU equivalents; hits give high values. The source says:
NIH Molecular Libraries Screening Centers Network [MLSCN] NIH Chemical Genomics Center [NCGC] […] Occasionally, the artifactual effect may originate from the compounds own spectral or other biophysical properties which generally tend to track its assay concentration. Pre-screening/profiling the library with respect to the compounds spectral properties should help one exclude false positives early on. While the most informative fluorescent profiling data set is obtained by performing a full excitation and emission scan of each well by using a monochromator-based plate reader, such an approach is practical only on a very limited scale as scanning each well requires long time. An alternative approach, applied here, is to perform plate reader scans using selected excitation and emission wavelength pairs to generate a multidimensional relational database that correlates compound concentration and the respective relative fluorescence intensity at a given wavelength set. A standard curve of 4-methylumbelliferone (4-MU) present on each plate as six-point concentration series, was used to compute a normalized fluorescence response, termed dye-equivalent concentration, for each compound at each concentration.
NCGC Assay Protocol Summary: Buffer: 100 mM Tris buffer, pH 8.0 Dye standard plate: The wells in columns 1 through 4 of a Kalypsys polypropylene 1536-well compound plate were filled with standard solutions of fluorophore corresponding to the spectral region of interest. Solutions of 4-MU were placed in the following wells: A1, B1: 3 mM, A2, B2: 300 uM, A3, B3: 30 uM, A4, B4: zero (DMSO), C1, D1: 3 uM, C2, D2: 900 nM, C3, D3: 300 nM, C4, D4: zero (DMSO). Assay Steps: Six uL of buffer were dispensed to 1536-well Greiner black plates. Compounds and dye standards (23 nL) were transferred via Kalypsys PinTool. The plates were incubated for 15 min at room temperature, and then read on ViewLux (Perkin-Elmer) High-throughput CCD imager using 340 nm and 450 nm excitation and emission filter set. Keywords: NIH Roadmap, MLSCN, MLI, MLSMR, qHTS, NCGC, Fluorescent Profiling, 4MU, 4-MU
For orientation: In qHTS, concentration-response curves come from the screen itself.
Turning to `O=C(O)Cc1ccc(NC(=O)c2cccs2)cc1`, the max dye-equivalent concentration result was “inactive”.
Under `COc1ccccc1N1CCN(C(=O)Cn2nnc(-c3cccs3)n2)CC1` stands “inactive”.
The result for `Cc1ccc(S(=O)(=O)NCCN2CCOCC2)cc1C` reads “inactive”.
Turning to `Cn1c(=S)c2[nH]c(SCCCc3ccccc3)nc2n(C)c1=O`, the max dye-equivalent concentration was 13 nM (active).
The result for `c1ccc(-c2[nH]ncc2-c2nc3ccccc3[nH]2)cc1` reads “inactive”; that for `N#Cc1ccc(CSc2nnc(-c3ccccn3)n2-c2ccc(Cl)cc2)cc1`, “inactive”; that for `CCN(CC(=O)Nc1ccc2c(c1)OCCO2)Cc1cc(=O)oc2cc(C)c(C)cc12`, “inactive”.
Under `O=C(c1cccnc1NCc1ccccc1)N1CCOCC1` stands “inactive”.
For the compound `COc1ccccc1C(=O)Oc1ccc(N2C(=O)CCC2=O)cc1`, the max dye-equivalent concentration entry is “inactive”.
`CC(Sc1nncn1C)C(=O)Nc1ccccc1-c1ccccc1` (stereo not drawn): the max dye-equivalent concentration entry is “inactive”.
On to `Cc1ccnc(N2CCN(C(=O)CSc3nc4ccccc4nc3N3CCCCC3)CC2)c1`, for which the max dye-equivalent concentration is 29 nM (active).
On to `Cn1cccc1C(=O)Nc1nccs1`, for which the max dye-equivalent concentration result was “inactive”.
`Cc1cc(C)cc(N(C(C)C(=O)Nc2c(C)n(C)n(-c3ccccc3)c2=O)S(C)(=O)=O)c1` (stereo not drawn): the max dye-equivalent concentration entry is “inactive”.
The result for `O=C(CSc1nc2ccccc2o1)N1CCN(c2ccccc2)CC1` reads “inactive”.
`COC(=O)CCNc1ccc2c(c1)OCCO2`: the max dye-equivalent concentration result is “inactive”.
Consider `CCOC(=O)N1CCN(C(=O)CNC(=O)Cc2ccc(Cl)cc2)CC1`, for which the max dye-equivalent concentration entry is “inactive”.
With `CC(c1nnc(SCC(=O)Nc2sccc2C#N)n1-c1ccc(Cl)cc1)N(C)C` (stereo not drawn), the max dye-equivalent concentration entry is “inactive”.
On to `CCCCn1c(SCc2ncc(-c3ccccc3)o2)nc2cc(S(N)(=O)=O)ccc21`, for which the max dye-equivalent concentration result is “inactive”.
Turning to `Cn1c(=O)n(C)c2cc(CNc3ccc(N4CCOCC4)c(C(=O)O)c3)ccc21`, the max dye-equivalent concentration is 18 nM (active).
`COc1ccccc1N1CCN(C(=O)c2ccc(S(=O)(=O)N3CCCCC3)cc2)CC1`: the max dye-equivalent concentration result was “inactive”.
`CCOc1ccc(-c2nnc3ccc(SC)nn23)cc1`: the max dye-equivalent concentration was 12 nM (active).
On to `O=C(Nc1cccc(F)c1)N1CCC2(CC1)CCN(S(=O)(=O)c1ccccc1)CC2`, for which the max dye-equivalent concentration entry is “inactive”.
On to `CCC(c1nnnn1C1CCCC1)N(Cc1cccs1)Cc1cc2cccc(C)c2[nH]c1=O` (stereo not drawn), for which the max dye-equivalent concentration result is “inactive”.
For the compound `Cc1ccccc1S(=O)(=O)Cc1ccc(C(=O)NCCN2CCCCC2C)o1` (stereo not drawn), the max dye-equivalent concentration result is “inactive”.
Under `O=C(Nc1c2c(nn1-c1ccc(F)cc1)CS(=O)C2)C12CC3CC(CC(C3)C1)C2` (stereo not drawn) stands “inactive”; under `COc1ccc(S(=O)(=O)N2CCCC(C(=O)N3CCN(C)CC3)C2)cc1C` (stereo not drawn), “inactive”.
Take `COc1ccc(CCN(C)CCN2C(=O)c3ccccc3C2=O)cc1OC`: the max dye-equivalent concentration entry is “inactive”.
For `COc1ccc(-c2c3c(=O)n(C)c(=O)n(C)c3cn2-c2cccc(OC)c2)cc1`, the max dye-equivalent concentration was 12 nM (active).
For the compound `O=C(CCn1c(=S)[nH]c2ccccc2c1=O)NCCCN1CCCC1=O`, the max dye-equivalent concentration result is “inactive”.
Regarding `CCOC(=O)c1[nH]cnc1C(=O)NC1CCCCC1`, the max dye-equivalent concentration result is “inactive”.
Take `O=c1cc(CO)oc(CN2CCC(Cc3ccccc3)CC2)c1O`: the max dye-equivalent concentration entry is “inactive”.
In the case of `C=CCn1c(=O)c2ccccc2n2c(SCC(=O)N3CCCc4ccccc43)nnc12`, the max dye-equivalent concentration entry was “inactive”.
Take `CC(=O)N1CCN(C(=O)Nc2cccc(C(F)(F)F)c2)CC1`: the max dye-equivalent concentration result is “inactive”.
In the case of `COCCOC(=O)C1=C(C)NC(=O)CC1c1cc2c(cc1Br)OCO2` (stereo not drawn), the max dye-equivalent concentration entry is “inactive”.
As to `COc1cc(OC)cc(C(=O)NCCSCc2ccco2)c1`, the max dye-equivalent concentration result was “inactive”.
In the case of `Cc1ccc(S(=O)(=O)N2CCC(C(=O)OCC(=O)N3CC(=O)Nc4ccccc43)CC2)cc1`, the max dye-equivalent concentration result was “inactive”.
Turning to `CN(c1nc2ccccc2n2c(-c3ccco3)nnc12)S(=O)(=O)c1ccccc1`, the max dye-equivalent concentration is 39 nM (active).
Turning to `Cc1nc2cnc(Oc3cccc(Cl)c3)nc2n(C2CC2)c1=O`, the max dye-equivalent concentration entry is “inactive”.
For `COc1ccc(NC(=O)N2CC3(CCN(C(C)=O)CC3)C2)cc1`, the max dye-equivalent concentration result was “inactive”.
Under `Cc1cc(C(=O)NCCCc2ccccc2)no1` stands “inactive”.
Under `O=C(N1CCOCC1)N(Cc1ccccc1)c1ccccn1` stands “inactive”.
Turning to `Oc1c(Br)cc(CN(Cc2cc(Br)c(O)c(Br)c2)C2CCCCC2)cc1Br`, the max dye-equivalent concentration entry is “inactive”.
With `CCn1c(SCC(=O)Nc2cc(C)ccc2C)nnc1-c1cnccn1`, the max dye-equivalent concentration result is “inactive”.
On to `COc1ccc(OCc2cccc(C(=O)N3CCCC3)c2)cc1`, for which the max dye-equivalent concentration is 19 nM (active).
For `CCC(=O)Nc1ccc(C(=O)Nc2ccc3c(c2)C(=O)N(CC2CCCO2)C3=O)cc1` (stereo not drawn), the max dye-equivalent concentration is 120 nM (active).
For `CCOc1ccc2[nH]c(=O)c(CN(CCCO)C(C)=O)cc2c1`, the max dye-equivalent concentration was 300 nM (active).
The result for `CCOc1ccccc1Oc1cn[nH]c1-c1ccc(OC)cc1O` reads “inactive”; that for `COc1ccc(CNc2ncncc2-c2ccccc2C)c(OC)c1`, “inactive”; that for `Cc1cc(=O)n2c3c(cccc13)CCC2`, “inactive”.
In the case of `COC(=O)c1ccc(Oc2nc(Nc3ccc(F)cc3)nc(N3CCCC3)n2)cc1`, the max dye-equivalent concentration result is “inactive”.
As for `COc1ccc2c(c1)CCc1c(C(=O)Nc3c(C)n(C)n(-c4ccccc4)c3=O)noc1-2`, the max dye-equivalent concentration result was “inactive”.
As to `O=C(O)CCC(=O)N(Cc1cccs1)Cc1cccs1`, the max dye-equivalent concentration result is “inactive”.
With `Nc1nonc1-c1nc2ccccc2n1Cc1ccc(F)cc1`, the max dye-equivalent concentration result is “inactive”.
